Test results published in PubChem BioAssay (NCATS).
Records with an inconclusive call do not appear. Entries that show only a call come without a potency. Activity calls are given as the source filed them. Calls follow the shape of the dose curve; as a rule, active = well fitted curve in the direction sought with a large enough effect; inconclusive = small, poorly fitted or top-dose-only effect, or another doubt; inactive = no such curve, though single readings can be large; an effect the other way counts as inactive or inconclusive.

Key:
[1] = test system: Zika virus NS2B-NS3 protease (unlinked complex); test: Primary screen GU Rhodamine qHTS for Zika virus inhibitors: Unlinked NS2B-NS3 protease assay (AID 1347159); also: nearly all actives have a fitted effect of over 60% in size
Procedure, shortened: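 In dose–response format, inhibition of unlinked protease (25 nM) was measured with 1.5 microM bis-peptide Rhodamine110 substrate. Aprotinin served as the intraplate control.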

[2] = test system: Zika virus NS2B-NS3 protease (linked construct); test: Primary screen NINDS Rhodamine qHTS for Zika virus inhibitors (AID 1347160); conditions: outcome: dose series up to 57.1 µM unless noted; also: nearly all actives have a fitted effect of over 55% in size
Procedure, shortened: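 Each compound, titrated, sat 15 min with 25 nM linked protease before 1.5 microM Rhodamine110 substrate went in. Fluorescence gain over the next 15 min, in pH 8.0 Tris with Tween 20, gave Hill-fitted curves.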

[3] = test system: Zika virus NS2B-NS3 protease; test: Primary screen GU AMC qHTS for Zika virus inhibitors (AID 1347154); also: nearly all actives have a fitted effect of over 70% in size
Procedure, shortened: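 Fluorogenic AMC-substrate cleavage by noncovalent NS2B-NS3 protease complex (25 nM, pH 8.0 Tris buffer with Tween 20) followed for 15 minutes at room temperature (~20% conversion). Percent inhibition from ex340/em450 signal change, fitted by 4-parameter Hill equation.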

[4] = qHTS to identify inhibitors of the type 1 interferon - major histocompatibility complex class I in skeletal muscle: primary screen against the NCATS Pharmaceutical Collection (AID 1347407);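 also: luminescence of HiBiT knocked into endogenous HLA-B as interferon-induced MHC class I level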; also: potency is read from the fitted curve at half-maximal effect
Procedure, shortened: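 Immortalized human myoblasts (C25cl48) with HiBiT knocked into endogenous HLA-B*08:01 were stimulated with 4.0 ng/ml IFN-beta and treated with compounds ([…] top 46 uM) for 24 hrs at 37 C. HiBiT lytic luminescence read.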

Row | Compound | Potency [1] | outcome [2] | Potency [3] | Potency [4]
1 | NC1(c2ccc(-c3nc4ccn5c(=O)[nH]nc5c4cc3-c3ccccc3)cc2)CCC1 | inactive | inactive |  | 
2 | Cc1nnc(NS(=O)(=O)c2ccc(N)cc2)s1 |  |  | inactive | inactive
3 | O[C@@H](CNC[C@H](O)[C@H]1CCc2cc(F)ccc2O1)[C@@H]1CCc2cc(F)ccc2O1 |  |  | inactive | 26.4 µM (active)
4 | COc1ncnc(NS(=O)(=O)c2ccc(N)cc2)c1OC |  |  | inactive | inactive
5 | CCOCC(O)COc1ccc(NC(=O)CC[S+](C)C)cc1 (configuration not stated) |  |  | inactive | inactive
6 | COc1ccc2cc3[n+](cc2c1OC)CCc1cc2c(cc1-3)OCO2 |  |  | inactive | inactive
7 | COC(c1ccccc1)(c1ccccc1)[C@H](Oc1nc(C)cc(C)n1)C(=O)O |  |  | inactive | inactive
8 | CC1=CC(=O)c2ccccc2C1=O |  |  | inactive | inactive
9 | CCN(C)C(=O)Oc1cccc([C@H](C)N(C)C)c1 |  |  | inactive | inactive
10 | CC(N)C12CC3CC(CC(C3)C1)C2 (configuration not stated) |  |  | inactive | inactive
11 | CCC(C)(C)c1ccc(CC(C)CN2C[C@@H](C)O[C@@H](C)C2)cc1 (some centres not stated) |  |  | inactive | inactive
12 | Cn1c(=O)c2c(ncn2CC(O)CO)n(C)c1=O (configuration not stated) |  |  | inactive | inactive
13 | NS(=O)(=O)c1cc2c(cc1Cl)NC(C(Cl)Cl)NS2(=O)=O (configuration not stated) |  |  | inactive | inactive
14 | C[C@@H]1CN(c2c(F)c(N)c3c(=O)c(C(=O)O)cn(C4CC4)c3c2F)C[C@H](C)N1 |  |  | inactive | inactive
15 | CCCc1cc(C(N)=S)ccn1 |  |  | inactive | inactive
16 | CCOc1cc(N)c(Cl)cc1C(=O)NCC1CN(Cc2ccc(F)cc2)CCO1 (configuration not stated) |  |  | inactive | inactive
